{"source": "PubChem BioAssay AID1053115", "about": "(Broad Institute, 2014)", "note": "Measured potencies and affinities stand elsewhere. Values without a mark were called inactive.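 Rule for the calls: active = cytotoxic compounds whose fitted half-maximal concentration is at most twice the top valid tested dose; inconclusive = flat curve showing 30 to 70% signal loss, or poor fit; inactive = the rest.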", "data": [{"assay": "A549 cell cytotoxicity, dose response, cytotoxicity control, 24 h, CellTiter-Glo luminescence, cherry-picks (AID 1053115)", "conditions": "A549 viability, CellTiter-Glo ATP luminescence; series mostly up to 30 µM; activity change, negative = cytotoxicity: at the top concentration", "units": {"activity change, negative = cytotoxicity": "%"}, "values": [{"smiles": "C[C@@H]1CN([C@H](C)CO)S(=O)(=O)c2ccc(C#C[C@@H](C)O)cc2O[C@H]1CN(C)Cc1ccccc1", "activity change, negative = cytotoxicity": -5.37}, {"smiles": "C[C@H](O)C#Cc1ccc2c(c1)O[C@@H](CN(C)Cc1ccccc1)[C@@H](C)CN([C@@H](C)CO)S2(=O)=O", "activity change, negative = cytotoxicity": 3.63}, {"smiles": "C[C@H](CO)N1C[C@H](C)[C@@H](CN(C)Cc2ccccc2)Oc2cc(C#C[C@@H](C)O)ccc2S1(=O)=O", "activity change, negative = cytotoxicity": -11.4}, {"smiles": "Cc1noc(C)c1S(=O)(=O)Nc1ccc2c(c1)C(=O)N([C@@H](C)CO)C[C@@H](C)[C@H](CN(C)S(=O)(=O)c1cccs1)O2", "activity change, negative = cytotoxicity": -4.84}, {"smiles": "C[C@H](O)C#Cc1ccc2c(c1)O[C@H](CN(C)Cc1ccc(-c3ccccc3)cc1)[C@H](C)CN([C@H](C)CO)S2(=O)=O", "activity change, negative = cytotoxicity": -9.27}, {"smiles": "C[C@@H](O)C#Cc1ccc2c(c1)O[C@@H](CN(C)Cc1ccncc1)[C@@H](C)CN([C@@H](C)CO)S2(=O)=O", "activity change, negative = cytotoxicity": 11.4}, {"smiles": "CCCNC(=O)c1cc2c(c(-c3cccc(-c4cccc(F)c4)c3)n1)[C@H](CCO)N([S@@](=O)C(C)(C)C)C2", "activity change, negative = cytotoxicity": 13.3}, {"smiles": "C[C@H](O)C#Cc1ccc2c(c1)O[C@H](CN(C)Cc1ccccc1)[C@H](C)CN([C@H](C)CO)S2(=O)=O", "activity change, negative = cytotoxicity": 5.63}, {"smiles": "CN1c2ccc(C#Cc3cccnc3)cc2[C@H]2[C@H](CCN2C(=O)C2CCCCC2)[C@H]1CO", "activity change, negative = cytotoxicity": -14.6}, {"smiles": "C[C@H](CO)N1C[C@H](C)[C@H](CN(C)Cc2ccccc2)Oc2cc(C#C[C@@H](C)O)ccc2S1(=O)=O", "activity change, negative = cytotoxicity": 4.46}, {"smiles": "C[C@H]1CCCCO[C@H](CN(C)S(=O)(=O)c2ccc(Cl)cc2)[C@@H](C)CN([C@@H](C)CO)C(=O)c2cc(NC(=O)Nc3ccc(F)cc3)ccc2O1", "activity change, negative = cytotoxicity": -3.3}]}]}
